Experimental data reported in PubChem BioAssay (EPA / NIEHS).
Values joined by “and” are separate entries in the source; they are usually repeats but may differ in a detail not shown here. Equal entries are not always repeated. Inconclusive results are not listed. Some structures have more than one record in an assay (separate samples or runs), and their calls can disagree. Active and inactive are the calls of the source. Rule for the calls, unless noted: active = hit-call score of the fitted dose curve at least 0.9, where 1 is the maximum; inactive = score below 0.9.

Columns and labels:
[1] = CCTE_Padilla_ZF_Score.Craniofacial: CCTE's 144 Hour Post-fertilization zebrafish Assay Score for Craniofacial Malformation, Padilla Lab (AID 2284405)
Method in brief: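 Craniofacial defects were scored at 6 dpf by two blinded observers using stereomicroscopy. Exposure of wild-type embryos began at 6–8 hpf in sealed wells of 10% Hanks' solution at 26C, with chemical removed by rinsing at 5 dpf.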

[2] = CCTE_Padilla_ZF_Score.Edema: CCTE's 144 Hour Post-fertilization zebrafish Assay Score for Edema Malformation, Padilla Lab (AID 2284406)
Method in brief: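 Edema scored at 6 dpf by two blinded observers under a stereo microscope, in single outbred wild-type larvae exposed from 6-8 hpf in sealed wells (Hanks', 26C, 14:10 h light) and chemical-free after a 5 dpf rinse.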

[3] = CCTE_Padilla_ZF_Score.Spine: CCTE's 144 Hour Post-fertilization zebrafish Assay Score for Spine Malformation, Padilla Lab (AID 2284407)
Method in brief: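 Spine malformation scored at 6 dpf by two independent blinded observers under stereomicroscope, after static sealed exposure from 6–8 hpf at 26C in Hanks' solution with rinse on 5 dpf. Positive-direction fit against DMSO control.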

[4] = CCTE_Padilla_ZF_Score.Swim_bladder: CCTE's 144 Hour Post-fertilization zebrafish Assay Score for Swim Bladder Malformation, Padilla Lab (AID 2284408)
Method in brief: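 Swim bladder inflation scored at 6 dpf by two blinded observers under a stereo microscope. Exposure ran from 6–8 hpf in sealed wells of 10% Hanks' at 26C, with rinsing at 5 dpf; DMSO served as baseline.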

[5] = CCTE_Padilla_ZF_Score.Position: CCTE's 144 Hour Post-fertilization zebrafish Assay Score for Position, Padilla Lab (AID 2284409)
Method in brief: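 Wild-type zebrafish embryos (with chorions) exposed singly from 6–8 hpf in sealed wells of Hanks' solution at 26C, rinsed at 5 dpf. At 6 dpf, blinded assessors scored abnormal water-column position by brightfield stereomicroscopy, relative to DMSO.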

[6] = CCTE_Padilla_ZF_Score.Living: CCTE's 144 Hour Post-fertilization zebrafish Assay Score for Viability, Padilla Lab (AID 2284410);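 note: larval death at 6 dpf judged by absent heartbeat or coagulation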
Method in brief: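 Mortality at 6 dpf, judged as absent heartbeat or coagulation by two blinded observers, after sealed static exposure beginning at 6–8 hpf at 26C. Larvae were rinsed free of chemical at 5 dpf, and activity was fitted relative to DMSO.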

[7] = CCTE_Padilla_ZF_Score.General: CCTE's 144 Hour Post-fertilization zebrafish Assay Score for General Malformation, Padilla Lab (AID 2284411)
Method in brief: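 Malformation, death and hatching were scored at 6 dpf by two blinded observers under a stereo microscope. Embryos were dosed singly from 6-8 hpf in sealed plates of 10% Hanks' at 26C and rinsed on 5 dpf; DMSO baseline.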

[8] = CCTE_Padilla_ZF_Score.Tail: CCTE's 144 Hour Post-fertilization zebrafish Assay Score for Tail Malformation, Padilla Lab (AID 2284414)
Method in brief: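 Tail malformations were scored at 6 dpf by two blinded assessors under a stereo microscope. Chorionated embryos had been exposed from 6-8 hpf in sealed wells of 10% Hanks' at 26 C, then rinsed free of chemical at 5 dpf.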

[9] = CCTE_Padilla_ZF_Score.Blood_pooling: CCTE's 144 Hour Post-fertilization zebrafish Assay Score for Blood Pooling, Padilla Lab (AID 2284415)
Method in brief: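 Blood pooling was scored at 6 dpf under a stereo microscope by two blinded assessors, fitted upward against DMSO. Single embryos were dosed at 6–8 hpf in 10% Hanks', kept sealed at 26C (14:10 h cycle) and rinsed at 5 dpf.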

[10] = CCTE_Padilla_ZF_Score.Any: CCTE's 144 Hour Post-fertilization zebrafish Assay Score for Any Mortality or Malformation, Padilla Lab (AID 2284416)
Method in brief: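 Wild-type zebrafish embryos with chorions, one per well in 10% Hanks' from 6–8 hpf, dosed in sealed plates at 26 C, 14:10 h light:dark; rinsed at 5 dpf; blinded scoring at 6 dpf for death or malformation, versus DMSO.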

TTR (gene 7276) = assay: CCTE_GLTED_hTTR_0.125uM: CCTE's human Transthyretin (hTTR) Inhibition Assay, with 0.125uM TTR, Great Lakes Toxicology and Ecology Division (GLTED) Lab (AID 2284431);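 note: hits lower the fluorescence signal relative to DMSO baseline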
Method in brief: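 Cell-free displacement of the fluorescent probe ANSA from human TTR (0.125uM) after 2 h incubation with test chemical. Fluorescence read at 380 nm excitation/475 nm emission; loss of signal fitted relative to DMSO baseline.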

[11] = test system: SRY-box transcription factor 2 (SOX2) Protein Expression, Deisenroth Lab, SOX2 (gene 6657); assay: CCTE_Deisenroth_DEVTOX-GLR_Endo_SOX2: CCTE's DevTox GLR-Endo Assay Evaluation of SRY-box transcription factor 2 (SOX2) Protein Expression, Deisenroth Lab (AID 2284412; active = hit-call score of the fitted dose curve at least 0.9, where 1 is the maximum)
Method in brief: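 Endpoint is percent SOX2-positive cells (SOX2+ count/total cells) minus 0.2% DMSO control, from high-content imaging of fixed, nuclear-stained RUES2-GLR cells. Dosing twice at 24 h intervals over 48 h differentiation, 1 nM–200 uM in 10 points.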

[12] = test system: SRY-box transcription factor 17 (SOX17) Protein Expression, Deisenroth Lab, SOX17 (gene 64321); assay: CCTE_Deisenroth_DEVTOX-GLR_Endo_SOX17: CCTE's DevTox GLR-Endo Assay Evaluation of SRY-box transcription factor 17 (SOX17) Protein Expression, Deisenroth Lab (AID 2284413)
Method in brief: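 Fluorescent microscopy of a SOX17 reporter in RUES2-GLR pluripotent cells scored endoderm differentiation after 48 h and two 24-h-spaced exposures. Values are percent change in SOX17+ population against 0.2% DMSO, n=4 experimental replicates.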

[13] = test system: Brachyury (BRA) Protein Expression, TBXT (gene 6862); assay: CCTE_Deisenroth_DEVTOX-GLR_Endo_BRA: CCTE's DevTox GLR-Endo Assay Evaluation of Brachyury (BRA) Protein Expression, Deisenroth Lab (AID 2284417)
Method in brief: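 RUES2-GLR human pluripotent cells, seeded 24 h, then differentiated 48 h in defined media with two chemical exposures 24 h apart (10-point series, 1 nM - 200 uM). Fixed, nuclear-stained, imaged; endpoint is percent BRA+ cells minus 0.2% DMSO control.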

[14] = CCTE_Deisenroth_DEVTOX-GLR_Endo_CellCount: Viability Assessment in CCTE's DevTox GLR-Endo Assay, Deisenroth Lab (AID 2284420)
Method in brief: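 RUES2-GLR human pluripotent cells seeded 24 h, then differentiated 48 h with two chemical exposures at 24 h intervals (10-point, 1 nM - 200 uM). Fixed, nuclear-stained, imaged; nuclei counts give % change in cell count versus 0.2% DMSO.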

[15] = test system: SRY-box transcription factor 17 (SOX17) Protein Expression, Deisenroth Lab, SOX17 (gene 64321); assay: CCTE_Deisenroth_DEVTOX-GLR_Pluri_SOX17: CCTE's DevTox GLR-Pluri Assay Evaluation of SRY-box transcription factor 17 (SOX17) Protein Expression, Deisenroth Lab (AID 2284427; active = hit-call score of the fitted dose curve at least 0.9, where 1 is the maximum)
Method in brief: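 RUES2-GLR human pluripotent cells were seeded 24 h, then differentiated 48 h in defined media with two chemical exposures 24 h apart (10-point series, 1 nM - 200 uM). Fixed, nuclear-stained cells were imaged; %SOX17+ cells minus 0.2% DMSO control reported.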

[16] = test system: SRY-box transcription factor 2 (SOX2) Protein Expression, Deisenroth Lab, SOX2 (gene 6657); assay: CCTE_Deisenroth_DEVTOX-GLR_Pluri_SOX2: CCTE's DevTox GLR-Pluri Assay Evaluation of SRY-box transcription factor 2 (SOX2) Protein Expression, Deisenroth Lab (AID 2284428)
Method in brief: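 Human pluripotent RUES2-GLR cells were seeded 24 h, then differentiated 48 h in defined media with two chemical doses at 24-h intervals (10-point, 1 nM–200 uM). Nuclear-stained cells were imaged; SOX2+ cells/cell count gave percent change versus 0.2% DMSO control.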

[17] = test system: Brachyury (BRA) Protein Expression, Deisenroth Lab, TBXT (gene 6862); assay: CCTE_Deisenroth_DEVTOX-GLR_Pluri_BRA: CCTE's DevTox GLR-Pluri Assay Evaluation of Brachyury (BRA) Protein Expression, Deisenroth Lab (AID 2284429; active = hit-call score of the fitted dose curve at least 0.9, where 1 is the maximum)
Method in brief: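 Mesoderm readout after 48 h differentiation of human RUES2-GLR cells, dosed twice (24-h intervals) at 1 nM - 200 uM. BRA+ frequency from fluorescence imaging of fixed, nuclear-stained cells, DMSO-corrected.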

[18] = CCTE_Deisenroth_DEVTOX-GLR_Pluri_CellCount: Viability Assessment in CCTE's DevTox GLR-Pluri Assay Evaluation of Total Cell Counts, Deisenroth Lab (AID 2284430)
Method in brief: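 Cytotoxicity readout: fluorescent nuclei counts by high-content imaging, expressed as percent change relative to 0.2% DMSO. Human RUES2-GLR pluripotent line differentiated 48 h, dosed twice at 24-h intervals across 1 nM - 200 uM (10 points).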

Measured: AC50

O=S(=O)(O)C(F)(F)C(F)(F)C(F)(F)C(F)(F)F
active: TTR (gene 7276) 2.08 µM
inactive: [1] | [2] | [3] | [4] | [5] | [6] | [7] | [8] | [9] | [10]

O=C(O)C(F)(F)C(F)(F)C(F)(F)C(F)(F)C(F)(F)C(F)(F)C(F)(F)C(F)(F)C(F)(F)F
inactive: [1] | [2] | [3] | [5] | [8] | [9]
active: [4] 11.5 µM | [6] 17.5 µM | [7] 11.5 µM | [10] 10.7 µM | TTR (gene 7276) 0.646 µM

O=NN(c1ccccc1)c1ccccc1
active: TTR (gene 7276) 14.2 µM

Cc1cc(O)ccc1Cl
active: TTR (gene 7276) 20.5 µM

CCC(C)c1cc([N+](=O)[O-])cc([N+](=O)[O-])c1O (stereo not drawn)
active: TTR (gene 7276) 0.0883 µM

Cc1cc(-c2ccc(N)c(C)c2)ccc1N
active: TTR (gene 7276) 92.7 nM and 178 nM

Clc1ccc(C(Cl)(Cl)Cl)cc1
active: TTR (gene 7276) 1.04 µM

CC(C)(c1ccccc1)c1ccc(O)cc1
active: TTR (gene 7276) 0.888 µM

C=CC(N)=O
inactive: [11] | [12] | [13] | [14] | [15] | [16] | [17] | [18]

O=C(O)C(F)(F)C(F)(F)C(F)(F)C(F)(F)C(F)(F)F
active: TTR (gene 7276) 1.92 µM
inactive: [1] | [2] | [3] | [4] | [5] | [6] | [7] | [8] | [9] | [10]

Oc1c(Cl)c(Cl)c(Cl)c(Cl)c1Cl
active: [7] 0.681 µM

CC(c1ccc(O)cc1)(c1ccc(O)cc1)c1ccc(O)cc1
active: TTR (gene 7276) 1.48 µM

O=S(=O)(O)C(F)(F)C(F)(F)C(F)(F)C(F)(F)C(F)(F)C(F)(F)F
inactive: [1] | [2] | [3] | [4] | [5] | [6] | [7] | [8] | [9]
active: [1] 81.3 µM | [2] 29.6 µM | [4] 38.9 µM | [5] 87.5 µM | [6] 88.7 µM | [7] 83.7 µM | [10] 36.4 µM and 34.4 µM | TTR (gene 7276) 0.0856 µM

NS(=O)(=O)C(F)(F)C(F)(F)C(F)(F)C(F)(F)C(F)(F)C(F)(F)C(F)(F)C(F)(F)F
inactive: [1] | [3] | [5] | [8] | [9]
active: [2] 0.582 µM | [4] 0.321 µM | [6] 1.76 µM | [7] 0.453 µM | [10] 0.747 µM | TTR (gene 7276) 0.683 µM

CC1=C2C[C@H]3[C@@H](CC=C4C[C@@H](O)CC[C@@]43C)[C@@H]2CC[C@]12O[C@@H]1C[C@H](C)CN[C@H]1[C@H]2C
inactive: [12] | [13] | [14] | [15] | [16] | [17] | [18]

O=C(O)C(F)(F)C(F)(F)C(F)(F)C(F)(F)C(F)(F)C(F)(F)C(F)(F)C(F)(F)F
inactive: [1] | [3] | [8] | [9]
active: [2] 30.6 µM | [4] 30 µM | [5] 88.1 µM | [6] 81.2 µM | [7] 31.2 µM | [10] 29.1 µM | TTR (gene 7276) 0.21 µM

CCCCCCCCCc1ccc(O)cc1
active: TTR (gene 7276) 3.03 µM

Oc1ccc(C(c2ccc(O)cc2)(C(F)(F)F)C(F)(F)F)cc1
active: TTR (gene 7276) 2.53 µM

CCC(C)(c1ccc(O)cc1)c1ccc(O)cc1
active: TTR (gene 7276) 9.26 µM
